Assay outcomes: PubChem, National Center for Advancing Translational Sciences (NCATS)
BLM inh-1 – Bloom syndrome helicase (human) inhibition; AID 2528; P54132; Potency, µM (series often up to 56.1 µM), for inactives: at the highest dose activity change, negative = inhibition, usual class: inhibitors; recombinant BLM DNA unwinding, fluorescence dequenching; hit rate 0.2% among 350,000;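 also: plate controls were vehicle for no effect and no enzyme for full effect; nearly all actives have a fitted effect of over 35% in size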
FEN1 inh-1 – blocks human flap endonuclease 1. hit rate 0.35% among 390,000. Potency, µM (top dose mostly 114 µM), inactives show top-dose activity change, negative = inhibition, most hits filed as inhibitors. Recombinant FEN1 flap cleavage, fluorescence, 15 min. P39748; also: % is scaled to controls: 0 for no effect and ±100 for the full control effect; nearly all actives have a fitted effect of over 65% in size
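Quantitative HTS format: each compound was titrated, incubated with 10 nM nuclease for 15 min at room temperature, then challenged with flap substrate at 50 nM final. Signal change over 15 min gave concentration–effect curves.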
Tb PGK inh – blocks T. brucei phosphoglycerate kinase; P07378; PGK/GAPDH coupled, Kinase-Glo luminescence, 60 min; Potency, µM (doses to about 57.5 µM), for inactives: top-dose activity change, negative = inhibition, usual class: inhibitors; hit rate 0.043% among 380,000; AID 602233; also: % is scaled to controls: 0 for no effect and ±100 for the full control effect; nearly all actives have a fitted effect of over 60% in size
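Luminescent ATP detection (Kinase-Glo Plus) follows a 60-minute room-temperature incubation, with wells lacking PGK as controls. Buffer: 100 mM TEA (pH 7.6), 5 mM MgCl2, 0.01% Tween-20. Coupling enzyme GAPDH (100 nM final) supplies unstable 1,3-BPG in-well.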
RECQ1 inh-1 – RECQ1 (human) helicase inhibition; RECQ1 DNA unwinding, red fluorescence kinetic read; Potency, µM (doses to about 57.3 µM), without a hit: top-dose activity, negative = inhibition, actives largely listed as inhibitors; hit rate 0.54% among 240,000; AID 2549;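 also: plate controls were vehicle for no effect and no enzyme for full effect; nearly all actives have a fitted effect of over 30% in size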
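RECQ1T1 50 nM; forked duplex (20 bp + 30-nt ss tails) 200 nM, ATP 2 mM final; pH 8.0, 2 mM MgCl2, 2.5 ug/ml poly(dI-dC); 15 min compound preincubation; discontinuous kinetic read over 2 h at RT.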
APE1 inh-1 – inhibitors of human APE1 endonuclease; recombinant APE1, TAMRA/BHQ-2 abasic DNA cleavage fluorescence; P27695; Potency, µM (top dose mostly 65.8 µM), without a hit: at the top dose activity change, negative = inhibition, usual class: inhibitors; hit rate 0.35% among 350,000; AID 2517;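 also: plate controls were vehicle for no effect and reference inhibitor for full effect; nearly all actives have a fitted effect of over 55% in size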
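APE1 at 0.75 nM preincubated 15 min at room temperature with compound. Reaction then started with 50 nM double-stranded THF-abasic substrate labelled with TAMRA/BHQ-2, and 525/598 nm fluorescence read kinetically. Activity taken as third-minus-first read difference, normalized to DMSO and NSC13755 controls.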
APE1 dye cs – DNA dye displacement counter-screen activity | shares compounds with APE1 inh-1 | DNA fluorescent dye displacement counterscreen, fluorescence | Potency, µM (doses to about 28.5 µM), for inactives: at the top dose activity change, negative = inhibition, most hits filed as inhibitors | hit rate 7% among 480;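 also: loss of thiazole orange fluorescence as the dye is displaced from duplex DNA; 0% = ThO with dsDNA and no compound and -100% = ThO without dsDNA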
Endo IV inh – counter-screen for APE1 inhibitors: inhibitors of E. coli endonuclease IV; E. coli Endo IV, fluorogenic AP-site DNA cleavage; shares compounds with APE1 inh-1; Potency, µM (top dose mostly 27.1 µM), inactives show at the highest dose activity change, negative = inhibition, hits mostly inhibitors; AID 2565; hit rate 4% among 560;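 also: plate controls were uninhibited enzyme wells for no effect and no enzyme buffer wells for full effect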
APE1 inh-2 – confirmation of inhibitors of human APE1 endonuclease. shares compounds with APE1 inh-1. purified APE1, fluorogenic abasic-site DNA cleavage. Potency, µM (top dose mostly 57.1 µM), without a hit: at the highest dose activity change, negative = inhibition, actives largely listed as inhibitors. hit rate 44% among 750. AID 2572; also: % is scaled to controls: 0 for no effect and ±100 for the full control effect; nearly all actives have a fitted effect of over 30% in size
APE1 FP – compounds that displace a DNA probe from human APE1; shares compounds with APE1 inh-1; hit rate 7% among 480; AID 2573; APE1 binding to TAMRA-labelled double-stranded DNA, fluorescence polarization displacement; Potency, µM (highest dose often 28.5 µM), for the others: top-dose activity, negative = inhibition, usual class: inhibitors; also: % is scaled to controls: 0 for no effect and ±100 for the full control effect
BLM inh-2 – confirmation of inhibitors of human Bloom syndrome helicase BLM; AID 2585; hit rate 40% among 220; shares compounds with BLM inh-1; BLM DNA unwinding, fluorescence quenching, biochemical; Potency, µM, for inactives: max response, negative = inhibition, hits mostly inhibitors;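 also: strand separation dequenches TAMRA so unwinding raises red fluorescence; series mostly up to about 69 µM; % is scaled to controls: 0 for no effect and ±100 for the full control effect; nearly all actives have a fitted effect of over 45% in size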
ADP FP counter – counter-screen for RECQ1 inhibitors: ADP displacement. hit rate 27% among 530. Potency, µM (highest dose often 228 µM), for inactives: top-dose activity change, negative = inhibition, actives largely listed as inhibitors. AID 2711. ADP fluorescence polarization displacement counterscreen. shares compounds with RECQ1 inh-1; also: % is scaled to controls: 0 for no effect and ±100 for the full control effect; nearly all actives have a fitted effect of over 45% in size
RECQ1 inh-2 – blocks human RECQ1 DNA unwinding; shares compounds with RECQ1 inh-1; recombinant RECQ1 DNA unwinding, red fluorescence; hit rate 15% among 1,100; AID 504841; Potency, µM (doses to about 119 µM), for inactives: at the top dose activity, negative = inhibition, hits mostly inhibitors; also: % is scaled to controls: 0 for no effect and ±100 for the full control effect; nearly all actives have a fitted effect of over 50% in size
FEN1 inh-2 – confirmation of human FEN1 inhibitors; shares compounds with FEN1 inh-1; FEN1 flap cleavage, TAMRA/BHQ2 fluorogenic DNA substrate; Potency, µM, most hits filed as inhibitors; hit rate 79% among 880; AID 720498; also: nearly all actives have a fitted effect of over 60% in size
The depositor's hits bear a star; ! = a repeat was not active; [ ] = dose if it differs, or a comment. Most compounds without a hit are left out; they make up all but 0.74% or so of the library. Calls follow the shape of the dose curve; as a rule, active = well fitted curve in the direction sought with a large enough effect; inconclusive = small, poorly fitted or top-dose-only effect, or another doubt; inactive = no such curve, though single readings can be large; an effect the other way counts as inactive or inconclusive. Potency is read from the fitted curve at half-maximal effect.

How did C/C(=N\NC(=O)c1ccc2nc[nH]c2c1)c1ccc([N+](=O)[O-])cc1 do in these assays?
BLM inh-1: 5%; RECQ1 inh-1: -5%; APE1 inh-1: 3%; APE1 inh-2: -22%

What do the screens show for `C=CCc1cccc2cc(C(=O)Nc3ccc(S(=O)(=O)Nc4nnc(CC)s4)cc3)c(=O)oc12`?
BLM inh-1: inconclusive; FEN1 inh-1: 40µM*; Tb PGK inh: inconclusive; RECQ1 inh-1: -4%; APE1 inh-1: inconclusive; APE1 inh-2: 40µM*; FEN1 inh-2: 85*

Results for CCCCC1=CC2=C(c3ccco3)C(=O)C(C)(OC(=O)c3ccc(OC)cc3)C(=O)C2=CN1Cc1ccco1 (stereo not given) ?
BLM inh-1: inconclusive; FEN1 inh-1: -2%; Tb PGK inh: -7%; RECQ1 inh-1: 6.3µM*!; APE1 inh-1: 7.1µM*; APE1 dye cs: -9%; Endo IV inh: -3%; APE1 inh-2: inconclusive; APE1 FP: -4%; RECQ1 inh-2: -9%

How did O=c1c(O)c(-c2ccccc2O)oc2cc(O)cc(O)c12 do in these assays?
BLM inh-1: -3%; RECQ1 inh-1: -4%; APE1 inh-1: -5%

Results for COc1ccc(NC(=O)c2cc3c(-c4ccc(OC)c(OC)c4)nn(C)c3s2)cc1OC ?
BLM inh-1: inconclusive; FEN1 inh-1: 11µM*; Tb PGK inh: 5%; RECQ1 inh-1: 18%; APE1 inh-1: inconclusive; APE1 dye cs: 9%; Endo IV inh: 11µM*; APE1 inh-2: 13µM*; APE1 FP: -4%; FEN1 inh-2: 11*

What do the screens show for `O=Cc1cc2ccccc2cc1O`?
FEN1 inh-1: 4%

Results for CCN(c1ccccc1)S(=O)(=O)c1cc(C(=O)O)ccc1C ?
BLM inh-1: -1%; FEN1 inh-1: -7%; Tb PGK inh: -1%; RECQ1 inh-1: 28µM*; APE1 inh-1: 16µM*; APE1 inh-2: 32µM*; RECQ1 inh-2: inconclusive; FEN1 inh-2: inconclusive

Results for COC(=O)c1ccc(CC(=O)c2c(C)cc(O)cc2O)o1 ?
BLM inh-1: -8%; FEN1 inh-1: inconclusive; Tb PGK inh: -10%; RECQ1 inh-1: inconclusive; APE1 inh-1: inconclusive; RECQ1 inh-2: inconclusive

Results for CN(C)C(=S)NC(=O)c1cccc(Cl)c1 ?
BLM inh-1: -2%; FEN1 inh-1: 0%; Tb PGK inh: inactive; RECQ1 inh-1: inactive; APE1 inh-1: 4%

How did COc1cc([N+](=O)[O-])cc(/C=N/NC(=O)Cn2cncn2)c1O do in these assays?
BLM inh-1: -9%; FEN1 inh-1: -3%; Tb PGK inh: inactive; RECQ1 inh-1: -7%; APE1 inh-1: 0%

How did COc1cccc2c1C(=O)c1c(O)c3c(c(O)c1C2=O)C[C@@](O)(C(C)=O)C[C@@H]3O[C@H]1C[C@H](N)[C@H](O)[C@H](C)O1 do in these assays?
BLM inh-1: 28µM*; FEN1 inh-1: inactive; Tb PGK inh: -10%; RECQ1 inh-1: 28µM*!; APE1 inh-1: 25µM*!; APE1 dye cs: inactive; APE1 inh-2: 10µM*; APE1 FP: 2µM*; BLM inh-2: 36µM*; ADP FP counter: 0.63µM*; FEN1 inh-2: 34*

What do the screens show for `Cc1c(Cl)cccc1N=Cc1ccc([N+](=O)[O-])s1`?
BLM inh-1: -9%; FEN1 inh-1: 14µM*; Tb PGK inh: -16%; RECQ1 inh-1: inconclusive; APE1 inh-1: inconclusive; APE1 dye cs: inconclusive; Endo IV inh: 3%; APE1 inh-2: -8%[24.4 µM]; APE1 FP: 10%; RECQ1 inh-2: inconclusive; FEN1 inh-2: 13*

How did COc1ccc2cc(C(C)C(=O)OC(C)C)ccc2c1 (stereo not given) do in these assays?
FEN1 inh-1: -18%; Tb PGK inh: -7%; APE1 inh-1: 9%

Results for Nc1nonc1-c1nc2ccccc2n1CC(=O)N/N=C/c1ccc(-c2cccc(C(=O)O)c2)o1 ?
BLM inh-1: inconclusive; FEN1 inh-1: 45µM*; Tb PGK inh: inconclusive; RECQ1 inh-1: -21%; APE1 inh-1: inconclusive; APE1 dye cs: -4%; Endo IV inh: -2%; APE1 inh-2: 13µM*; APE1 FP: -4%; FEN1 inh-2: 38*

Results for CC(=O)N1CCC(C(=O)Nc2ccccc2)(N(Cc2ccccc2)C(=O)c2cccnc2)CC1 ?
BLM inh-1: -2%; FEN1 inh-1: -10%; Tb PGK inh: -10%; RECQ1 inh-1: inactive; APE1 inh-1: inconclusive; APE1 dye cs: -12%; Endo IV inh: -4%; APE1 inh-2: -5%[24.4 µM]; APE1 FP: inconclusive

How did O=C(CCN1C(=O)/C(=C\c2ccccc2)SC1=S)Nc1ccc(C(=O)O)cc1 do in these assays?
BLM inh-1: 1%; FEN1 inh-1: -15%; Tb PGK inh: -1%; APE1 inh-1: 40%

Results for CC(=O)Nc1sc2c(c1-c1nc3ccccc3s1)CCN(C(C)C)C2 ?
BLM inh-1: 212%; FEN1 inh-1: inconclusive; Tb PGK inh: -5%; RECQ1 inh-1: inconclusive; APE1 inh-1: 13µM*; APE1 dye cs: 6%; Endo IV inh: 13µM*; APE1 inh-2: 3.5µM*; APE1 FP: 2.5µM*; BLM inh-2: 459%; RECQ1 inh-2: 45µM*; FEN1 inh-2: 12*
